Data from PubChem BioAssay (EPA / NIEHS).
Values joined by “and” are separate entries in the source; they are usually repeats but may differ in a detail not shown here. Equal values may be shown once. Some structures have more than one record in an assay (separate samples or runs), and their calls can disagree. Active and inactive are the calls of the source. Rule for the calls: active = hit-call score of the fitted dose curve at least 0.9, where 1 is the maximum; inactive = score below 0.9.

Legend:
[1] = read-out: Tissue plasminogen activator (tPA), PLAT (gene 5327); assay: BSK_BE3C_tPA: BioMAP Diversity Plus: BE3C Assay for Tissue plasminogen activator (tPA) Biomarker Activity (AID 2283041); conditions: primary human bronchial epithelial cells; actives raise or lower the signal
Outline: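 Using human lung primary bronchial epithelial cells, tPA was measured by ELISA 24 h after dosing; data fitted relative to DMSO.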

[2] = read-out: Interleukin-8 (IL8), CXCL8 (gene 3576); assay: BSK_CASM3C_IL8: BioMAP Diversity Plus: CASM3C Assay for Interleukin-8 (IL8) Biomarker Activity (AID 2283042); conditions: primary human coronary artery smooth muscle cells; actives raise or lower the signal;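 note: IL-8 protein level quantified by ELISA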
[3] = read-out: Human Leukocyte Antigen - DR isotype (HLADR), HLA-DRA (gene 3122); assay: BSK_CASM3C_HLADR: BioMAP Diversity Plus: CASM3C Assay for Human Leukocyte Antigen - DR isotype (HLADR) Biomarker Activity (AID 2283043); conditions: primary human coronary artery smooth muscle cells; actives raise or lower the signal;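 note: cell-surface HLA-DR protein level quantified by ELISA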
[4] = read-out: Macrophage colony-stimulating factor (MCSF), CSF1 (gene 1435); assay: BSK_CASM3C_MCSF: BioMAP Diversity Plus: CASM3C Assay for Macrophage colony-stimulating factor (MCSF) Biomarker Activity (AID 2283044); conditions: primary human coronary artery smooth muscle cells; actives raise or lower the signal;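 note: M-CSF protein amount quantified by ELISA after 24 h exposure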
[5] = read-out: Low-density lipoprotein receptor (LDLR), LDLR (gene 3949); assay: BSK_CASM3C_LDLR: BioMAP Diversity Plus: CASM3C Assay for Low-density lipoprotein receptor (LDLR) Biomarker Activity (AID 2283045); conditions: primary human coronary artery smooth muscle cells; actives raise or lower the signal;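 note: LDLR protein level on the cell surface quantified by ELISA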
[6] = read-out: Monocyte Chemoattractant Protein-1 (MCP1), CCL2 (gene 6347); assay: BSK_CASM3C_MCP1: BioMAP Diversity Plus: CASM3C Assay for Monocyte Chemoattractant Protein-1 (MCP1) Biomarker Activity (AID 2283046); conditions: primary human coronary artery smooth muscle cells; actives raise or lower the signal;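 note: MCP-1 level quantified by ELISA 24 h after dosing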
[7] = BSK_CASM3C_Proliferation: Cell Proliferation Assessment in the BioMAP Diversity Plus: CASM3C Assay (AID 2283047); conditions: primary human coronary artery smooth muscle cells;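 note: sulforhodamine B total protein stain as relative cell number at 560 nm; sub-confluent cells exposed 48 h before staining; fitted both ways against DMSO so gain or loss of cell number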
[8] = read-out: Monokine induced gamma interferon (MIG), CXCL9 (gene 4283); assay: BSK_CASM3C_MIG: BioMAP Diversity Plus: CASM3C Assay for Monokine induced gamma interferon (MIG) Biomarker Activity (AID 2283048); conditions: primary human coronary artery smooth muscle cells; actives raise or lower the signal;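 note: MIG protein level measured by ELISA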
[9] = read-out: serum amyloid A (SAA), SAA1 (gene 6288); assay: BSK_CASM3C_SAA: BioMAP Diversity Plus: CASM3C Assay for serum amyloid A (SAA) Biomarker Activity (AID 2283049); conditions: primary human coronary artery smooth muscle cells; actives raise or lower the signal;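 note: SAA protein level quantified by ELISA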
[10] = BSK_CASM3C_SRB: Viability Assessment in the BioMAP Diversity Plus: CASM3C Assay (AID 2283050); conditions: primary human coronary artery smooth muscle cells;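 note: total protein by SRB staining as cytotoxicity measure in parallel cultures; cells exposed to compound for 24 h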
[11] = read-out: Thrombomodulin, THBD (gene 7056); assay: BSK_CASM3C_Thrombomodulin: BioMAP Diversity Plus: CASM3C Assay for Thrombomodulin Biomarker Activity (AID 2283051); conditions: primary human coronary artery smooth muscle cells; actives raise or lower the signal;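 note: thrombomodulin protein level measured by ELISA 24 h after dosing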
[12] = read-out: Tissue Factor, F3 (gene 2152); assay: BSK_CASM3C_TissueFactor: BioMAP Diversity Plus: CASM3C Assay for Tissue Factor Biomarker Activity (AID 2283052); conditions: primary human coronary artery smooth muscle cells; actives raise or lower the signal;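 note: cell surface tissue factor protein level read by ELISA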
[13] = read-out: Urokinase-type plasminogen activator receptor (uPAR), PLAUR (gene 5329); assay: BSK_CASM3C_uPAR: BioMAP Diversity Plus: CASM3C Assay for Urokinase-type plasminogen activator receptor (uPAR) Biomarker Activity (AID 2283054); conditions: primary human coronary artery smooth muscle cells; actives raise or lower the signal;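 note: cell-surface uPAR protein level quantified by ELISA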
[14] = read-out: Vascular cell adhesion molecule 1 (VCAM1), VCAM1 (gene 7412); assay: BSK_CASM3C_VCAM1: BioMAP Diversity Plus: CASM3C Assay for Vascular cell adhesion molecule 1 (VCAM1) Biomarker Activity (AID 2283055); conditions: primary human coronary artery smooth muscle cells; actives raise or lower the signal;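 note: VCAM-1 protein level quantified by ELISA on the cells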
[15] = read-out: Collagen III, COL3A1 (gene 1281); assay: BSK_hDFCGF_CollagenIII: BioMAP Diversity Plus: hDFCGF Assay for Collagen III Biomarker Activity (AID 2283056); conditions: primary human foreskin fibroblasts; actives raise or lower the signal
Outline: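 ELISA read-out of collagen III from human skin fibroblast cultures sampled 24 h post-dosing. Values were derived by bidirectional fitting relative to the DMSO vehicle control.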

[16] = read-out: Epidermal growth factor receptor (EGFR), EGFR (gene 1956); assay: BSK_hDFCGF_EGFR: BioMAP Diversity Plus: hDFCGF Assay for Epidermal growth factor receptor (EGFR) Biomarker Activity (AID 2283057); conditions: primary human foreskin fibroblasts; actives raise or lower the signal
Outline: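 Cell-based multiplexed assay in primary human foreskin fibroblasts. EGFR is read by ELISA 24 h after treatment and compared with DMSO controls.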

[17] = read-out: Interleukin-8 (IL8), CXCL8 (gene 3576); assay: BSK_hDFCGF_IL8: BioMAP Diversity Plus: hDFCGF Assay for Interleukin-8 (IL8) Biomarker Activity (AID 2283058); conditions: primary human foreskin fibroblasts; actives raise or lower the signal
Outline: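 Cells used are human skin primary fibroblasts. Chemical is added, cultures run 24 h, then IL-8 is quantified by ELISA, and gain or loss versus DMSO control is fitted in both directions.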

[18] = BSK_hDFCGF_Proliferation: Cell Proliferation Assessment in the BioMAP Diversity Plus: hDFCGF Assay (AID 2283059); conditions: primary human foreskin fibroblasts;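 note: curves fitted for both rise and fall of signal versus DMSO baseline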
Outline: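 This proliferation readout used SRB total-protein staining of human foreskin fibroblasts […], normalized to DMSO with bidirectional curve fitting.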

[19] = read-out: Macrophage colony-stimulating factor (MCSF), CSF1 (gene 1435); assay: BSK_hDFCGF_MCSF: BioMAP Diversity Plus: hDFCGF Assay for Macrophage colony-stimulating factor (MCSF) Biomarker Activity (AID 2283060); conditions: primary human foreskin fibroblasts; actives raise or lower the signal
Outline: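 Primary human foreskin fibroblasts dosed with chemical; 24 h later, M-CSF quantified by ELISA; curves fitted in both directions vs DMSO negative control.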

Measured: AC50

O=C1c2c(O)ccc(Nc3ccc(CCO)cc3)c2C(=O)c2c([N+](=O)[O-])ccc(O)c21
active: [2] 2.52 µM | [7] 14.5 µM | [10] 4.72 µM | [11] 20 µM | [15] 20 µM | [18] 10.4 µM | [19] 8.52 µM
inactive: all other assays above

O=S(=O)(Cl)C(F)(F)C(F)(F)C(F)(F)C(F)(F)C(F)(F)C(F)(F)C(F)(F)C(F)(F)F
active: [1] 48.7 µM and 48.8 µM | [18] 7.61 µM
inactive: [2] | [3] | [4] | [5] | [6] | [7] | [8] | [9] | [10] | [11] | [12] | [13] | [14] | [15] | [16] | [17] | [18] | [19]

O=C(O)C(F)(F)OC(F)(F)C(F)(F)OC(F)(F)C(F)(F)OC(F)(F)F
inactive: all assays above

C=C(C)C(=O)OCC(F)(F)C(F)(F)C(F)(F)C(F)F
inactive: all assays above

NCC(F)(F)C(F)(F)C(F)(F)C(F)(F)C(F)(F)C(F)(F)F
inactive: all assays above

O=C(O)C(F)(F)C(F)(F)C(F)(F)OC(F)(F)F
inactive: all assays above

OC(O)C(F)(F)C(F)(F)F
inactive: all assays above

FC(F)(F)C(F)(F)C(F)(F)CC1CO1 (stereo not given)
inactive: all assays above

O=S(=O)(O)CCC(F)(F)C(F)(F)C(F)(F)C(F)(F)F
active: [15] 2.04 µM
inactive: [1] | [2] | [3] | [4] | [5] | [6] | [7] | [8] | [9] | [10] | [11] | [12] | [13] | [14] | [15] | [16] | [17] | [18] | [19]

O=C(Cl)C(F)(F)C(F)(F)C(F)(F)C(F)(F)C(F)(F)C(F)(F)C(F)(F)F
inactive: all assays above

O=C(O)CCC(F)(F)C(F)(F)C(F)(F)F
inactive: all assays above

C=CC(=O)OCC(F)(F)C(F)(F)C(F)(F)C(F)(F)C(F)(F)C(F)(F)C(F)(F)C(F)F
inactive: [1] | [2] | [3] | [4] | [5] | [6] | [7] | [8] | [9] | [10] | [11] | [12] | [13] | [14] | [15] | [16] | [17]
active: [14] 11 µM | [18] 18.4 µM and 11.6 µM | [19] 28.8 µM and 30 µM

O=C(O)C(F)(F)C(F)(F)C(F)(F)OC(F)(C(F)(F)F)C(F)(F)F
inactive: all assays above
